Screening data from PubChem BioAssay.
Rce1 inhib – yeast Rce1p protease inhibitors, primary screen, biochemical, fluorescence, cell-free homogeneous. yeast membranes, quenched prenylated peptide cleavage fluorescence. calls only. 290,000 compounds, 0.27% hits. CAAX prenyl protease 2 (Saccharomyces cerevisiae (strain ATCC 204508 / S288c)), Q03530. AID 2563, 2010;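 active = fall in fluorescence gain of 50% or more versus controls, with final raw signal at or below 3038400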
FID counter – compounds displacing fluorescent DNA intercalator, primary screen, artefact control for HCV NS3 helicase inhibitor project, biochemical, FID fluorescence; DNA fluorescent intercalator displacement; inhibition, % at 7.9 µM; 290,000 compounds, 0.17% hits; in the data active = inhibition above about 37%;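 note: higher means more ethidium bromide displaced from hairpin DNA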
PfM18AAP inh – PfM18AAP inhibitors, malaria aminopeptidase, primary screen, biochemical, QFRET, recombinant enzyme; 290,000 compounds, 1.2% hits; M18 aspartyl aminopeptidase (Plasmodium falciparum 3D7); H-Glu-NHMec fluorogenic cleavage; inhibition, % at 7.35 µM;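 active = inhibition above the campaign mean inhibition over all tested compounds plus 3 SD, cut at about 28% in these data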
Kir21 inh – inhibitors of mouse Kir2.1 inward-rectifier potassium channel; Inward rectifier potassium channel 2 (Mus musculus), P35561; HEK293-Kir2.1, FluxOR thallium flux fluorescence; stronger effect = lower value; B-score at 10 µM; 310,000 compounds, 0.85% hits; AID 1672, 2009;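 active = fluorescence ratio B-score at or below minus 3 SD of library scores, with starting-brightness B-score within 2 SD, cut at about -4.2 in these data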;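 note: channel flux triggered by added potassium and thallium sulfate stimulus; B-score of peak minus minimum fluorescence over baseline after thallium stimulus; more negative B-score means stronger Kir2.1 block with less thallium influx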
Target sequence (P35561 whole entry, looked up): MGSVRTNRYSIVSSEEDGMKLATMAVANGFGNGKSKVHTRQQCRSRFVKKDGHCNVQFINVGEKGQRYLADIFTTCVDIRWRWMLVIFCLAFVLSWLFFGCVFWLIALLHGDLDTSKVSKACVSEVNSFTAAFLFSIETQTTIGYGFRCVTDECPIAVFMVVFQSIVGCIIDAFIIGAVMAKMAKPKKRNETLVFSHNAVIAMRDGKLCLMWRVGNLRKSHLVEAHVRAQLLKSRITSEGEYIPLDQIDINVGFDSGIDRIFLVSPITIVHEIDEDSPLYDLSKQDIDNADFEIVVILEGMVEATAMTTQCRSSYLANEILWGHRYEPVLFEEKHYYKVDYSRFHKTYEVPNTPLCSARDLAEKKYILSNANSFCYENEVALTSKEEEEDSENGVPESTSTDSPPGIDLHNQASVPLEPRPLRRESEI
Of the large screens only hits and unclear results are named; the others gave an inactive call. This is a sample that favours compounds with a hit; in the whole collection about 2.3% have one here.

O=C(NCCN1CCCCC1)c1ccc(Oc2cc(Cl)cc(Cl)c2)o1	none
O=C1CCC(=O)N1c1cccc(OS(=O)(=O)c2ccccc2)c1	PfM18AAP inh 36
C1=C(CCNCC2CC2)CCCC1	none
COc1cc(CNCc2ccccc2Cl)ccc1OCC(=O)NC1CCCCC1	Kir21 inh -4.7
COc1ccc2[nH]c3c(c2c1)CCN1C(=O)N([C@@H](C)C(=O)NC2CCCCC2C)C(=O)[C@]31C (some centres not stated)	none
CCn1c(SCC(=O)OCc2ccccc2)nnc1-c1ccco1	Kir21 inh -5.87
COC(=O)c1ccc(NC(=O)CSc2nncn2-c2ccccn2)cc1	none
CCOc1ccc(N(C(=O)c2snc(C(N)=O)c2N)C(C(=O)NC2CCCC2)c2ccncc2)cc1 (configuration not stated)	none
O=c1oc2ccccc2nc1/C=C(O)/C=C/c1ccc(F)cc1	FID counter 40
O=C(NC(=S)NC1C2CC3CC(C2)CC1C3)c1ccccc1 (configuration not stated)	none
CCOC(=O)N1CCN(Cc2c(O)ccc3ccccc23)CC1	none
COc1cc2c(cc1OC)CN(c1ccc3ccccc3n1)CC2	Kir21 inh -11
CC(C)C1Nc2ccc(C(=O)NCc3ccco3)cc2NC1=O (configuration not stated)	PfM18AAP inh 30.1
CCCn1c(SCC(=O)c2c(C)[nH]c(C)c2C(=O)OCC)nc2ccccc21	Kir21 inh -4.3
COc1cc(/C=c2\sc3n(c2=O)CCCN=3)ccc1O	none
Nc1nc(C2CCOCC2)cs1	none
COc1ccc(OC)c(CNC(=O)CCc2cn(C)c3ccccc23)c1	none
Cc1ccc(-c2c[n+](CC(=O)Nc3nc(-c4ccc(F)cc4)cs3)c3n2CCC3)cc1	FID counter 44
Cc1cccc(C=Nc2ccc3c(c2)oc2ccccc23)c1O	none
COc1cc(NS(=O)(=O)c2ccc(NC(=S)Nc3ccccc3)cc2)nc(OC)n1	none
COc1ccc(CCNC(=O)Nc2cccs2)c(OC)c1	none
O=[N+]([O-])c1cccc(CSc2nnc(Cc3ccccc3)n2-c2ccc(F)cc2)c1	Kir21 inh -5.78
Cn1c(SCc2n[nH]c(=S)n2-c2ccccc2)nnc1-c1ccccc1	PfM18AAP inh 29.6
CCCCCCN1CC(=O)N2Cc3[nH]c4ccccc4c3C[C@H]2C1=O	none
O=C(NNc1ccnc2cc(Cl)ccc12)C1CCCCC1	none
CCn1c(CNc2ccccc2Cl)nnc1SCC(=O)OC1CCCCC1	Kir21 inh -4.49
CCC/C(O)=C1\C(=O)CCCC1=NCCc1c(C)[nH]c2ccc(C)cc12	none
C/C=C/c1ccc(OCCCCOc2ccccc2C(C)=O)c(OC)c1	none
COc1ccc(C(CCNCc2ccc(OC)c(OC)c2)c2ccc(F)cc2)cc1 (configuration not stated)	Kir21 inh -4.5
O=C(/C=C/c1cn(-c2ccccc2)nc1-c1cccs1)NCCN1CCOCC1	Rce1 inhib active
C[C@]12CC[C@@H]3c4cc(O)c(O)cc4CC[C@H]3[C@@H]1CC[C@@H]2O	PfM18AAP inh 67
O=C1c2ccccc2S(=O)(=O)c2cc(N3CCc4ccccc4C3)ccc21	none (no result: FID counter, PfM18AAP inh)
O=C(NC(=S)Nc1ccccc1Cl)c1csnn1	none
COc1ccc(C[C@H]2CN3C(=NC[C@@H]3Cc3ccc(O)cc3)N2C[C@H](C)NC(=O)c2ccc(C)c(Br)c2)cc1	Kir21 inh -7.3 (no result: FID counter, PfM18AAP inh)
O=C(NCCc1ccccc1)C1CCCN(c2cnccn2)C1 (configuration not stated)	none
COc1ccc(C)cc1-n1nnnc1SCC1CCCCO1 (configuration not stated)	Kir21 inh -4.7
CCN(CC)CCNC(=O)c1ccc(NC(=O)c2cn(-c3ccc(F)cc3)nc2-c2cccc(OC)c2)cc1	Kir21 inh -5.51 (no result: Rce1 inhib)
O=C(Cc1cccs1)NNC(=S)NC(=O)c1ccccc1	PfM18AAP inh 35
CN(C)c1ccc(C(CNC(=O)c2cccs2)N(C)C)cc1 (configuration not stated)	none
O=S(=O)(NCCSCc1ccc(Cl)cc1Cl)c1ccc2c(c1)OCCO2	none
Clc1cccc(CNCCNCc2cccc(Cl)c2)c1	Kir21 inh -4.3
CCc1c(C)nc(N2CCN(c3ccc(Cl)cc3)CC2)[nH]c1=O	none
c1ccc(-c2nc(N3CCNCC3)nc3ccccc23)cc1	Kir21 inh -7.2
CCn1c(CNc2cccc(Cl)c2)nnc1SCC(=O)OC1CCCCC1	Kir21 inh -5.14
CCOc1ccccc1OCCOc1ccccc1OC(C)C	Kir21 inh -4.9
C/C=C(/C)C(=O)O[C@@H]1[C@H](OC(C)=O)c2c(ccc3ccc(=O)oc23)OC1(C)C	none
COc1ccc(F)cc1S(=O)(=O)N1CCN(c2ccccn2)CC1	none
COc1ccc(COCC(O)CN(Cc2ccco2)Cc2ccccc2O)cc1 (configuration not stated)	Kir21 inh -6.7
O=C(c1ccc(OC2CCN(Cc3ccc(F)cc3)CC2)cc1)N1CCCC1	Kir21 inh -4.2
CCOc1ccc(CCNC(=O)COC(=O)CCC(=O)c2cccs2)cc1OCC	Kir21 inh -5.34
CC(C)(C)NCc1cc(Br)ccc1OCc1cccs1	Kir21 inh -4.8
CSc1ncc(C(=O)Nc2ccccc2)cn1	none
COc1ccccc1NC(=O)CSc1c2c(nc3ccccc13)CCC2	Kir21 inh -10
COCc1cc(C)n(CC(=O)NC(C)c2ccccc2)c(=O)c1C#N (configuration not stated)	none
CCOc1ccc2nc(N3CCCC(C(=O)NCCCN4CC(C)CC(C)C4)C3)sc2c1 (configuration not stated)	none
CCOC(=O)C1(Cc2ccccc2C)CCCN(C(=O)c2sccc2C)C1 (configuration not stated)	none (no result: Rce1 inhib)
CCC(=O)N(CCC(Cc1ccccc1)c1ccco1)Cc1ccco1 (configuration not stated)	Kir21 inh -12
CN(CCC#N)C(=O)COC(=O)c1ccc(Cl)c(S(=O)(=O)N(C)c2ccccc2)c1	none
Cc1ccc(C)c(N2CCN(C(=S)Nc3ccc4nc(N5CCOCC5)cc(C)c4c3)CC2)c1	none
CCC(C(=O)NCCCN(CC)Cc1ccccc1)n1nc(C)c2sc3ccccc3c2c1=O (configuration not stated)	Kir21 inh -9.5
CC1=CCC(/C=N\Nc2nnc3c(n2)[nH]c2ccccc23)CC1 (configuration not stated)	PfM18AAP inh 35.8
CCOc1ccc(C(=O)Nc2nnc(SCC(=O)NCC3CCCO3)s2)cc1OCC (configuration not stated)	none
CCN(CC)CCNCC(O)(c1ccc(Cl)cc1)c1ccc(Cl)cc1	Kir21 inh -5.6
Cc1cc(C)n2cc(CSC3=NCCS3)nc2n1	Rce1 inhib active
COc1ccc(C(=O)C2CCCN(C(=O)c3csc(C(C)=O)c3)C2)c(C)c1 (configuration not stated)	none
CCN1/C(=C/C=C/C=C/c2sc3ccccc3[n+]2CC)Sc2ccccc21	PfM18AAP inh 37.3
COc1cc(/C=C2\C(=O)ON=C2c2ccccc2)cc(Br)c1O	Kir21 inh -6.63
CN(C)CC/C=C1\c2cc(Cl)ccc2Sc2cc(F)c(F)cc21	Kir21 inh -4.2 (no result: FID counter, PfM18AAP inh)
